Active and inactive are the calls of the source. Rule for the calls: active = hit-call score of the fitted dose curve at least 0.9, where 1 is the maximum; inactive = score below 0.9.
Key:
[1] = read-out: Cyclin Dependent Kinase Inhibitor 1A (CDKN1A), CDKN1A (gene 1026); experiment: LTEA_HepaRG_CDKN1A: Life Technologies and Expression Analysis (LTEA) Assay for Cyclin Dependent Kinase Inhibitor 1A (CDKN1A) using HepaRG (AID 2283450); conditions: mRNA level, 48 h; actives raise or lower the signal
Procedure, shortened: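 Gain or loss of CDKN1A transcript is scored by bidirectional fitting against 0.5% DMSO vehicle. Human HepaRG cultures receive chemicals for 48 h across an 8-point series peaking at 100 uM; expression comes from qRT-PCR.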

[2] = read-out: Cyclin D1 (CCND1), CCND1 (gene 595); experiment: LTEA_HepaRG_CCND1: Life Technologies and Expression Analysis (LTEA) Assay for Cyclin D1 (CCND1) using HepaRG (AID 2283451); conditions: mRNA level, 48 h; actives raise or lower the signal;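 for AC50: TaqMan qRT-PCR transcript level normalised to ACTB GAPDH and POLR2A housekeeping genes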
Procedure, shortened: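 Expression change is measured by qRT-PCR in HepaRG cells after 48 h treatment across eight concentrations topping at 100 uM, with duplicate wells and DMSO (0.5%) serving as baseline for bidirectional fitting.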

[3] = read-out: catalase (CAT), CAT (gene 847); experiment: LTEA_HepaRG_CAT: Life Technologies and Expression Analysis (LTEA) Assay for catalase (CAT) using HepaRG (AID 2283452); conditions: mRNA level, 48 h; actives raise or lower the signal
Procedure, shortened: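 HepaRG cells in serum-free induction medium, 0.5% DMSO vehicle, exposed 48 h in duplicate over 8 half-log concentrations from 100 uM. CAT mRNA measured by qRT-PCR, normalized to ACTB, GAPDH, POLR2A; bidirectional fit versus DMSO.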

[4] = read-out: flavin-containing dimethylaniline monooxygenases 3 (FMO3), FMO3 (gene 2328); experiment: LTEA_HepaRG_FMO3: Life Technologies and Expression Analysis (LTEA) Assay for flavin-containing dimethylaniline monooxygenases 3 (FMO3) using HepaRG (AID 2283453); conditions: mRNA level, 48 h; actives raise or lower the signal
Procedure, shortened: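 HepaRG, 48 h exposure, 8-pt half-log series from 100 uM, 0.5% DMSO vehicle, duplicates; FMO3 transcript by Fluidigm TaqMan qRT-PCR, housekeeping-normalized; gain/loss fit vs DMSO.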

[5] = read-out: Cytochrome P450 (CYP1A1), CYP1A1 (gene 1543); experiment: LTEA_HepaRG_CYP1A1: Life Technologies and Expression Analysis (LTEA) Assay for Cytochrome P450 (CYP1A1) using HepaRG (AID 2283454); conditions: mRNA level, 48 h; actives raise or lower the signal
Procedure, shortened: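 Using HepaRG cultures with 0.5% DMSO as vehicle, eight-concentration exposures (max 100 uM) lasted 48 h. Transcript levels were measured by TaqMan qRT-PCR and normalized to ACTB, GAPDH and POLR2A.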

[6] = read-out: CFLAR gene, CFLAR (gene 8837); experiment: LTEA_HepaRG_CFLAR: Life Technologies and Expression Analysis (LTEA) Assay for CFLAR gene using HepaRG (AID 2283455); conditions: mRNA level, 48 h; actives raise or lower the signal
Procedure, shortened: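 Differentiated HepaRG cells in serum-free induction medium were exposed 48 h in duplicate to eight half-log concentrations up to 100 uM in 0.5% DMSO; mRNA measured by TaqMan qRT-PCR, normalized to ACTB, GAPDH, POLR2A; bidirectional fitting versus DMSO.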

[7] = read-out: growth arrest and DNA damage 45 (GADD45A), GADD45A (gene 1647); experiment: LTEA_HepaRG_GADD45A: Life Technologies and Expression Analysis (LTEA) Assay for growth arrest and DNA damage 45 (GADD45A) using HepaRG (AID 2283458); conditions: mRNA level, 48 h; actives raise or lower the signal
Procedure, shortened: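 Human HepaRG liver cells are treated in duplicate for 48 h with chemicals in 0.5% DMSO, highest concentration 100 uM. Expression is read by qRT-PCR and analyzed in both directions against vehicle.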

[8] = read-out: ABC Transporter (ABCB1), ABCB1 (gene 5243); experiment: LTEA_HepaRG_ABCB1: Life Technologies and Expression Analysis (LTEA) Assay for ABC Transporter (ABCB1) using HepaRG (AID 2283460); conditions: mRNA level, 48 h; actives raise or lower the signal
Procedure, shortened: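 HepaRG cells exposed in duplicate for 48 h in serum-free induction medium to eight half-log concentrations up to 100 uM in 0.5% DMSO. ABCB1 mRNA quantified by qRT-PCR, normalised to ACTB, GAPDH and POLR2A; fitted bidirectionally versus DMSO.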

[9] = read-out: growth arrest and DNA damage 45 (GADD45B), GADD45B (gene 4616); experiment: LTEA_HepaRG_GADD45B: Life Technologies and Expression Analysis (LTEA) Assay for growth arrest and DNA damage 45 (GADD45B) using HepaRG (AID 2283461); conditions: mRNA level, 48 h; actives raise or lower the signal
Procedure, shortened: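 Human HepaRG monolayers receive chemicals for 48 h at eight half-log concentrations, highest 100 uM, in 0.5% DMSO. Expression is measured by TaqMan qRT-PCR and normalized to ACTB, GAPDH and POLR2A.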

[10] = read-out: ABC Transporter (ABCC3), ABCC3 (gene 8714); experiment: LTEA_HepaRG_ABCC3: Life Technologies and Expression Analysis (LTEA) Assay for ABC Transporter (ABCC3) using HepaRG (AID 2283462); conditions: mRNA level, 48 h; actives raise or lower the signal
Procedure, shortened: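 Transcriptional change of ABCC3 in HepaRG after 48 h treatment, determined by qRT-PCR normalized to endogenous controls. Concentrations spanned eight half-log steps to 100 uM in 0.5% DMSO.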

[11] = read-out: ABC Transporter (ABCB11), ABCB11 (gene 8647); experiment: LTEA_HepaRG_ABCB11: Life Technologies and Expression Analysis (LTEA) Assay for ABC Transporter (ABCB11) using HepaRG (AID 2283463); conditions: mRNA level, 48 h; actives raise or lower the signal
Procedure, shortened: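 Differentiated human HepaRG cells in serum-free induction medium, dosed in duplicate for 48 h. Eight-point half-log series from 100 uM in 0.5% DMSO; ABCB11 mRNA by qRT-PCR, normalized to ACTB, GAPDH, POLR2A, fitted bidirectionally versus DMSO.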

[12] = read-out: Broad substrate specificity ATP-binding cassette transporter ABCG2 (Homo sapiens) (UniProt Q9UNQ0); experiment: LTEA_HepaRG_ABCG2: Life Technologies and Expression Analysis (LTEA) Assay for ABC Transporter (ABCG2) using HepaRG (AID 2283465); conditions: mRNA level, 48 h; actives raise or lower the signal
Procedure, shortened: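 Differentiated HepaRG cells were exposed for 48 h in serum-free induction medium to 8 half-log concentrations, top 100 uM, in 0.5% DMSO. ABCG2 mRNA was measured by qRT-PCR, normalized to ACTB, GAPDH and POLR2A, with bidirectional fitting versus DMSO.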

[13] = read-out: ATP-citrate lyase (ACLY), ACLY (gene 47); experiment: LTEA_HepaRG_ACLY: Life Technologies and Expression Analysis (LTEA) Assay for ATP-citrate lyase (ACLY) using HepaRG (AID 2283466); conditions: mRNA level, 48 h; actives raise or lower the signal
Procedure, shortened: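 Differentiated HepaRG cells exposed 48 h in serum-free induction medium to eight half-log concentrations up to 100 uM in 0.5% DMSO, duplicates. Transcript measured by Fluidigm TaqMan qRT-PCR, normalized to ACTB, GAPDH, POLR2A; bidirectional fit versus DMSO.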

[14] = read-out: Alkaline Phosphatase, Placental (ALPP) gene, ALPP (gene 250); experiment: LTEA_HepaRG_ALPP: Life Technologies and Expression Analysis (LTEA) Assay for Alkaline Phosphatase, Placental (ALPP) gene using HepaRG (AID 2283468); conditions: mRNA level, 48 h; actives raise or lower the signal
Procedure, shortened: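 Using human liver HepaRG cells, chemicals are tested in duplicate over 48 h at half-log concentrations topping at 100 uM; phenobarbital 1 mM serves as induction control. ALPP mRNA change by qRT-PCR, bidirectional fit against vehicle.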

[15] = read-out: Cyclin D2 (CCND2), CCND2 (gene 894); experiment: LTEA_HepaRG_CCND2: Life Technologies and Expression Analysis (LTEA) Assay for Cyclin D2 (CCND2) using HepaRG (AID 2283449); conditions: mRNA level, 48 h; actives raise or lower the signal;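 note: CCND2 transcript measured by TaqMan qRT-PCR and normalised to three housekeeping genes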
Procedure, shortened: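 Chemicals in 0.5% DMSO, eight half-log concentrations from 100 uM top, were applied in duplicate for 48 h to human HepaRG cells in serum-free induction medium. CCND2 mRNA by TaqMan qRT-PCR, normalised to ACTB/GAPDH/POLR2A; bidirectional fit versus DMSO.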

[16] = CEETOX_H295R_TESTO: CeeTox H295R High-throughput Steroidogenesis Assay for Testosterone (TESTO) (AID 2283457); conditions: actives raise or lower the signal;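 for AC50: cells exposed to chemicals for 48 h before medium collection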
Procedure, shortened: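 Steroidogenesis in H295R cells following OECD 456 with minor changes; 48 h exposure. Medium testosterone by HPLC-MS/MS, DMSO as baseline, with MTT viability run in parallel.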

[17] = read-out: Peroxisomal acyl-coenzyme A oxidase 1 (ACOX1) gene, ACOX1 (gene 51); experiment: LTEA_HepaRG_ACOX1: Life Technologies and Expression Analysis (LTEA) Assay for Peroxisomal acyl-coenzyme A oxidase 1 (ACOX1) gene using HepaRG (AID 2283467); conditions: mRNA level, 48 h; actives raise or lower the signal
Procedure, shortened: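 HepaRG cells, plated 48 h then switched to serum-free induction medium, were exposed in duplicate for 48 h to 8-point half-log concentrations up to 100 uM in 0.5% DMSO. ACOX1 mRNA was measured by qRT-PCR, normalized to ACTB/GAPDH/POLR2A, and fitted bidirectionally versus DMSO.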

Measured: AC50

Chain of Broad substrate specificity ATP-binding cassette transporter ABCG2 (Homo sapiens) (Q9UNQ0 whole entry, looked up): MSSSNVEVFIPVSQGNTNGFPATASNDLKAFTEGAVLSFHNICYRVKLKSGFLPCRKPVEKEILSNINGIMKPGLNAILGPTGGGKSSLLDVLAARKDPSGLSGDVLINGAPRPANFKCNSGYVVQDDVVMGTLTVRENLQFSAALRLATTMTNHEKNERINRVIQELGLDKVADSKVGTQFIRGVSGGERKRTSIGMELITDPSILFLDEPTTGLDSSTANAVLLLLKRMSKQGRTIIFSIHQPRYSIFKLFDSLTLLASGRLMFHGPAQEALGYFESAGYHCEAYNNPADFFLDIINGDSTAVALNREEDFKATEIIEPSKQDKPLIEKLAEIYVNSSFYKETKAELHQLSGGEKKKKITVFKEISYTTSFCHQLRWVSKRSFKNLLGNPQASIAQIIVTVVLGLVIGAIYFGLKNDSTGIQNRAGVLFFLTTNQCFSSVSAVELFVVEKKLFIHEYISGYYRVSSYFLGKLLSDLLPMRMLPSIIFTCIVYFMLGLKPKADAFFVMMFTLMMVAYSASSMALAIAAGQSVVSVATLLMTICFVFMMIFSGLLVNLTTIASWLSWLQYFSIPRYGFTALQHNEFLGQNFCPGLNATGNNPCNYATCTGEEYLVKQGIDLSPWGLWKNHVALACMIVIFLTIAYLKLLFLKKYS

c1ccc2c(c1)Nc1ccccc1S2
active: [2] 67.9 µM | [5] 86.5 µM | [9] 85.3 µM
inactive: [1] | [3] | [4] | [6] | [7] | [8] | [10] | [11] | [12] | [13] | [14]

ClC1=C(Cl)C2(Cl)C3C(Cl)C(Cl)CC3C1(Cl)C2(Cl)Cl (stereo unspecified)
inactive: [15] | [1] | [2] | [3] | [4] | [6] | [7] | [9] | [10] | [11]
active: [5] 33.4 µM | [8] 6.37 µM | [12] 21.4 µM | [13] 85.9 µM | [14] 9.92 µM

Nc1ccc([N+](=O)[O-])cc1Cl
inactive: [16]

Cc1ccc(N)cc1N
inactive: [15] | [1] | [2] | [3] | [4] | [6] | [7] | [8] | [9] | [10] | [11] | [12] | [13] | [14]
active: [5] 21.6 µM

O=P1(N(CCCl)CCCl)NCCCO1 (stereo unspecified)
active: [5] 50 µM
inactive: [15] | [1] | [2] | [3] | [4] | [6] | [7] | [8] | [9] | [10] | [11] | [12] | [13] | [14]

CO/N=C(/C(=O)OC)c1ccccc1COc1ccccc1C
active: [16] 9.76 µM

Nc1ccc2ccccc2c1
active: [5] 23.5 µM
inactive: [1] | [2] | [3] | [4] | [6] | [7] | [8] | [9] | [10] | [11] | [12] | [13] | [17] | [14]
